Data from PubChem BioAssay.
Active and inactive are the calls of the source.

Experiments:
[1] = binders of probe aFSTL3 on microarray, primary screen, stem cell growth factor project, biochemical, small-molecule microarray, fluorescence 635/667 (AID 1064); details: higher = more signal;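 also: measures binding of the biotinylated anti-FSTL3 antibody to printed compounds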
[2] = binders from COS7 lysate, DM2A8 probe, primary screen, torsin A project, cell lysate, small-molecule microarray, fluorescence 635/667 (AID 1065); details: higher = more signal, COS7 lysate expressing mutant human TOR1A
[3] = binders of probe aFGF2 on microarray, primary screen, stem cell growth factor project, biochemical, small-molecule microarray, fluorescence 635/667 (AID 1067); details: higher = more signal;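 also: measures binding of biotinylated aFGF2 protein to printed compounds on slides; z-score merges feature fluorescence and signal-to-noise across triplicate slides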
[4] = binders of probe aFGF10 on microarray, primary screen, stem cell growth factor project, biochemical, small-molecule microarray, fluorescence 635/667 (AID 1071); details: higher = more signal;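 also: score merges 667 nm spot intensity and signal to noise from triplicate slides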
[5] = target: Neurogenic locus notch homolog protein 2 (Homo sapiens) (UniProt Q04721); experiment: Notch2 binders on small-molecule microarrays, primary screen, biochemical, small-molecule microarray, 635 nm fluorescence, stem cell growth factors (AID 1073); details: Notch2 binding, higher = more signal
Neurogenic locus notch homolog protein 2 (Homo sapiens), sequence (Q04721 whole entry, looked up, canonical isoform): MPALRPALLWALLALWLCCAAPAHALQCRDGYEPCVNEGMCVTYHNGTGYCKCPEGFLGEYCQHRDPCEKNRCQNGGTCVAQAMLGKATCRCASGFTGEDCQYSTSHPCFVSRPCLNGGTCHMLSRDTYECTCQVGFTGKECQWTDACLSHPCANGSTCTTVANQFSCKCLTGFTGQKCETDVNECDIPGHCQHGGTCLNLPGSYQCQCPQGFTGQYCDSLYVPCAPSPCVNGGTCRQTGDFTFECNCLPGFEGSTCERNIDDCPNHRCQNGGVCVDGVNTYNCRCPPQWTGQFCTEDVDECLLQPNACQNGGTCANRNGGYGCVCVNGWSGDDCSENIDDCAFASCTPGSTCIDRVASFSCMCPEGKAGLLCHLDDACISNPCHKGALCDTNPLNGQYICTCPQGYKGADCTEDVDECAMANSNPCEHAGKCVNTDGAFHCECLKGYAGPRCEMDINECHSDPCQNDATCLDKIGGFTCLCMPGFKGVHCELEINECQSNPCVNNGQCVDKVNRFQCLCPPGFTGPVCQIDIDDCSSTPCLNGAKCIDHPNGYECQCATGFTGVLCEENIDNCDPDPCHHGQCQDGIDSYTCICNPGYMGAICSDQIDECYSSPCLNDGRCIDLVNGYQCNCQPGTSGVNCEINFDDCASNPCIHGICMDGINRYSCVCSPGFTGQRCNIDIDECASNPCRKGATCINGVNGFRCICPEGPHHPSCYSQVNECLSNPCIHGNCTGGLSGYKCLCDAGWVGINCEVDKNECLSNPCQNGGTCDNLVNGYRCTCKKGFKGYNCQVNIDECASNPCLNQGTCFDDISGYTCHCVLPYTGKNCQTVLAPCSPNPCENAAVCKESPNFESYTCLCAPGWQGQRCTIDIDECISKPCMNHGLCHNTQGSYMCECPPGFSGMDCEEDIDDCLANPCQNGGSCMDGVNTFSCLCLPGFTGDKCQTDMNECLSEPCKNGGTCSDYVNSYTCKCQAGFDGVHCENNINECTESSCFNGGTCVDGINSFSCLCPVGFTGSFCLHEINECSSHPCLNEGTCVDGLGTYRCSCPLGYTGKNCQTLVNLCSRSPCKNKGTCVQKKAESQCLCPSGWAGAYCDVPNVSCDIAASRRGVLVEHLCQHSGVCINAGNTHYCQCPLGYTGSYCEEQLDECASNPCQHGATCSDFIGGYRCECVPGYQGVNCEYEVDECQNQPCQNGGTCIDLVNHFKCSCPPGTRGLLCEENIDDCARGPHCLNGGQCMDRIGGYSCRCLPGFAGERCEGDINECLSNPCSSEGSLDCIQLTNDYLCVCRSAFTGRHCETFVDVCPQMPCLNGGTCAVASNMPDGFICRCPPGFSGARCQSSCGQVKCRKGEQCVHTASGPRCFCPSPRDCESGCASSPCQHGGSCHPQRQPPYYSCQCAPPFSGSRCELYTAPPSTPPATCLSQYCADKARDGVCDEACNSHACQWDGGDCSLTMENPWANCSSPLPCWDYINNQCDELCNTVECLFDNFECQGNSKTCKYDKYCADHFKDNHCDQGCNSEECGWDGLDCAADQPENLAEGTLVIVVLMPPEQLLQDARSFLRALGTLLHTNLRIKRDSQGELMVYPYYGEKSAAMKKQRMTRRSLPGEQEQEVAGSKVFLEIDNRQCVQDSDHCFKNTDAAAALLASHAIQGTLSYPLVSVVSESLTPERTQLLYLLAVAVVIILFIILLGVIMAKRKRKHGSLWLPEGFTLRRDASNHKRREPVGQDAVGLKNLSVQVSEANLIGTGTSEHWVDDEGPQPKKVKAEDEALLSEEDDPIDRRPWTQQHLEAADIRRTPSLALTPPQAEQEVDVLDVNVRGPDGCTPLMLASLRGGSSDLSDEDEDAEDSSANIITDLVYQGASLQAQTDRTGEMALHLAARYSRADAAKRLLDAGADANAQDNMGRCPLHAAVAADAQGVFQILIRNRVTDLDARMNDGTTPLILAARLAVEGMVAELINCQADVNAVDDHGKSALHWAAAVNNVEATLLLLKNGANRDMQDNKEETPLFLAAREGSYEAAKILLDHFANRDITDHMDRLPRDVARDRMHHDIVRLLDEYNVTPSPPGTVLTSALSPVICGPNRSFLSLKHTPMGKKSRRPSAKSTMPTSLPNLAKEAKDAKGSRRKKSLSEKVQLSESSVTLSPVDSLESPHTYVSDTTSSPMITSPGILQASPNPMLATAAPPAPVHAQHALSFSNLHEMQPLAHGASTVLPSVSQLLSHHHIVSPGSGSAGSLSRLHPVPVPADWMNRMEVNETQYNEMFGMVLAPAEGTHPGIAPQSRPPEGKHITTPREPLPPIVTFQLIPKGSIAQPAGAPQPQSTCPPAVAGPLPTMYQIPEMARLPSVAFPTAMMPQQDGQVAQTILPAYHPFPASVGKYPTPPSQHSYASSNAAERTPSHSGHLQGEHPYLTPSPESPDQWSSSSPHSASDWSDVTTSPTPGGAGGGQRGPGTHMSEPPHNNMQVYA

[6] = target: Pro-neuregulin-1, membrane-bound isoform (Homo sapiens) (UniProt Q02297); experiment: NRG1 binders on small-molecule microarrays, primary screen, psychiatric disease protein project, biochemical, small-molecule microarray, fluorescence 635/667 (AID 1075); details: NRG1 binding, 635 nm fluorescence, higher = more signal;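 also: score combines 667 nm spot fluorescence with signal to noise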
Pro-neuregulin-1, membrane-bound isoform (Homo sapiens), sequence (Q02297 whole entry, looked up, the tested form may be a part, canonical isoform): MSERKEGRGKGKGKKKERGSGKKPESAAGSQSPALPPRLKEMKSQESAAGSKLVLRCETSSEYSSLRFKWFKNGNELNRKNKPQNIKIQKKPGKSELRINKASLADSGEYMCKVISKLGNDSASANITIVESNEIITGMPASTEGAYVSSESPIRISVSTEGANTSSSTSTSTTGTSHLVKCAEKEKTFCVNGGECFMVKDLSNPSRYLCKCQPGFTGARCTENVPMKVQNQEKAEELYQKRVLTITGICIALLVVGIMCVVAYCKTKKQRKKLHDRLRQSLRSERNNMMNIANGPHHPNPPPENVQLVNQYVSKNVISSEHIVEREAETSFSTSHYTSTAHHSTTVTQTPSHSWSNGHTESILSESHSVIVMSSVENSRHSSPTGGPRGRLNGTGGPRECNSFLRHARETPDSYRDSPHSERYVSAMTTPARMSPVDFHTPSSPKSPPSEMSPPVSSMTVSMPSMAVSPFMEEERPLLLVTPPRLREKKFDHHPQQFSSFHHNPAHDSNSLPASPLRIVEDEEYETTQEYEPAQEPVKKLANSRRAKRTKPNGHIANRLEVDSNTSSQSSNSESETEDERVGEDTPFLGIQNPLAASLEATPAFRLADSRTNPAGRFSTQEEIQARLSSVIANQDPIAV

[7] = system: Neuregulin-1 EGF-like domain; experiment: binders of neuregulin-1 EGF-like domain, primary screen, biochemical, small-molecule microarray, 635 nm fluorescence (AID 1081); details: small-molecule microarray binding, higher = more signal;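 also: binding of the protein to compounds printed on small-molecule microarray slides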
[8] = FRG1 promoter luciferase signal modulators, primary screen, FRG1 inhibition for FSHD, cell-based, C2C12 myotubes, firefly/Renilla luciferase, luminescence (AID 1084); details: higher = more signal, called active from +8 up or from −8 down
[9] = binders of probe aFST on microarray, primary screen, stem cell growth factor project, biochemical, small-molecule microarray, fluorescence 635/667 (AID 1086); details: higher = more signal;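 also: score merges 667 nm fluorescence with signal-to-noise of each printed compound spot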
[10] = binders of probe aHhip on microarray, primary screen, stem cell growth factor project, biochemical, small-molecule microarray, fluorescence 635/667 (AID 1087); details: higher = more signal;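 also: score merges spot fluorescence at 667nm with spot signal to noise ratio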
[11] = system: PRMT1 (protein arginine N-methyltransferase 1); experiment: PRMT1 binders on small-molecule microarrays, primary screen, biochemical, small-molecule microarray, 635 nm fluorescence (AID 1088); details: small-molecule microarray binding, higher = more signal;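 also: binding of Prmt1 protein to compounds spotted on small-molecule microarray slides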
[12] = yeast growth modulation, basal conditions, primary screen, YJM789 clinical isolate, OD600, 24 h (AID 1089);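 also: growth of clinical yeast isolate S. cerevisiae YJM 789 seeded 1000 cells per well; test concentration not given here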; details: S. cerevisiae YJM789 growth, higher = more signal, called active from +8 up or from −8 down
[13] = fission yeast growth modulation, primary screen, strain 972, OD600, 24 h, no modulator (AID 1090);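 also: basal condition with compound alone and no growth modifier present; test concentration not given here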; details: S. pombe 972 growth, higher = more signal, called active from +8 up or from −8 down
[14] = S. cerevisiae growth modulation with rapamycin, primary screen, strain BY4716, OD600, 96 h (AID 1091); details: higher = more signal, called active from +8 up or from −8 down; also: test concentration not given here
[15] = target: Torsin-1A-interacting protein 2 (Homo sapiens) (UniProt Q8NFQ8); experiment: LULL1 binders on small-molecule microarray, primary screen, cell lysate, human LULL1 lysate, 635/667 nm fluorescence (AID 1092); details: hLULL1 lysate binding, 635 nm fluorescence, higher = more signal;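 also: probe is lysate of COS7 cells overexpressing human LULL1; score merges per-feature 667 nm fluorescence with signal-to-noise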
Torsin-1A-interacting protein 2 (Homo sapiens), sequence (Q8NFQ8 whole entry, looked up): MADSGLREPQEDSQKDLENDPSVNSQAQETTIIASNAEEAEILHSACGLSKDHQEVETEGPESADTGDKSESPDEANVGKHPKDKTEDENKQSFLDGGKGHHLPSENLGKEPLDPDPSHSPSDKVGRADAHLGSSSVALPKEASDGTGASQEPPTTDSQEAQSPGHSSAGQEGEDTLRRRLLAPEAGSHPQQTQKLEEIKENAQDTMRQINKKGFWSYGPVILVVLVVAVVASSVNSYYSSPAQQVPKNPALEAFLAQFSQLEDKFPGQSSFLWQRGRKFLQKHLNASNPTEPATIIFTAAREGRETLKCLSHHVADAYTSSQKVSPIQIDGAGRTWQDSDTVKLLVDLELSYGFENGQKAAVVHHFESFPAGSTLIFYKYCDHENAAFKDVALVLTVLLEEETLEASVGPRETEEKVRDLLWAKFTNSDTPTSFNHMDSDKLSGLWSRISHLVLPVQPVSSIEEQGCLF

[16] = E. coli growth modulation, two-sided OD650, primary screen, E. coli filamentation project, strain DRC41, 24 h (AID 1093); details: OD650, 24 h, higher = more signal, called active from +8 up or from −8 down;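 also: MC1000 strain lacking acrAB efflux and sulA so SOS filamentation is blocked; test concentration not given here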
[17] = small-molecule microarray binders of probe aLefty2, primary screen, biochemical, biotinylated probe, 635/667 nm fluorescence (AID 1094); details: higher = more signal;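 also: score merges spot fluorescence near 667 nm with spot signal-to-noise ratio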
[18] = system: Noggin (protein binding on small-molecule microarray); experiment: Noggin binders on small-molecule microarray, primary screen, biochemical, 635/667 nm fluorescence (AID 1095); details: 635 nm fluorescence, higher = more signal;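 also: score merges 667 nm feature fluorescence with signal to noise over triplicate slides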
[19] = target: Neurogenic locus notch homolog protein 3 (Homo sapiens) (UniProt Q9UM47); experiment: NOTCH3 binders on small-molecule microarray, primary screen, biochemical, 635/667 nm fluorescence (AID 1096); details: NOTCH3 binding, 635 nm fluorescence, higher = more signal
[20] = small-molecule microarray binders of probe aEGFR, primary screen, biochemical, biotinylated probe, 635/667 nm fluorescence (AID 1097); details: higher = more signal;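 also: probe is a biotinylated anti-EGFR antibody binding compounds printed on slides; score combines fluorescence near 667 nm and signal to noise of each spot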

| Structure (SMILES) | composite z-score [1] | composite z-score [2] | composite z-score [3] | composite z-score [4] | composite z-score [5] | composite z-score [6] | composite z-score [7] | z-score [8] | composite z-score [9] | composite z-score [10] | composite z-score [11] | z-score [12] | z-score [13] | z-score [14] | composite z-score [15] | z-score [16] | composite z-score [17] | composite z-score [18] | composite z-score [19] | composite z-score [20] |
| --- | --- | --- | --- | --- | --- | --- | --- | --- | --- | --- | --- | --- | --- | --- | --- | --- | --- | --- | --- | --- |
| C=CC[C@]1(C(=O)NCCN2CCOCC2)N=C(c2ccc(OCCCO)cc2)O[C@H]1c1ccccc1CN=[N+]=[N-] | 0.442 | 1.46 | -0.0078 | 0.333 | 0.837 | 0.849 | 1.23 | 1.81 (inactive) | 0.171 | 0.0338 | 1.4 | -0.0011 (inactive) | -1.77 (inactive) | -0.744 (inactive) | 1.64 | 1.23 (inactive) | 0.298 | 0.641 | -1.35 | 0.159 |
| CN1C(=O)C2C=CC(C(O)C#Cc3ccccc3)N(Nc3ccccc3)C2C1=O (stereo not given) | 0.247 | 0.161 | 0.111 | 1.17 | 1.7 | 1.86 | 1.3 | 2.29 (inactive) | 1.71 | -0.0024 | 1.54 | 0.415 (inactive) | -1.18 (inactive) | 1 (inactive) | 3.4 | -0.672 (inactive) | 0.166 | 0.295 | 1.03 | 0.199 |
| CN(C)C(=O)[C@@]1(Cc2ccccc2CN=[N+]=[N-])N=C(c2ccc(OCCCO)cc2)O[C@H]1c1ccccc1CN=[N+]=[N-] | 0.262 | -0.159 | 0.222 | 0.776 | 1.52 | 1.64 | 1.29 | -4.01 (inactive) | 0.457 | -0.388 | 0.88 | 0.733 (inactive) | 1.19 (inactive) | 15.6 (active) | 2.6 | 0.0474 (inactive) | 0.514 | -0.586 | 0.456 | 0.424 |
| COc1ccc(C(O)C2C=CC3C(=O)N(c4ccccc4)C(=O)C3N2Nc2ccc([N+](=O)[O-])cc2)cc1 (stereo not given) | 0.928 | -0.0823 | 0.25 | 0.935 | 1.64 | 0.546 | 1.16 | -1 (inactive) | 1.18 | -0.149 | 1.11 | 0.137 (inactive) | 1.4 (inactive) | 3.22 (inactive) | 3.09 | -0.909 (inactive) | 0.432 | 0.0062 | 1.1 | 0.239 |
| C=C(/C(=C/C[C@H](OC(C)=O)c1ccccc1OCCO)c1cc(C(=O)OC)ccc1OC)C(C)C | -0.243 | -0.415 | -0.0222 | 0.826 | -0.0413 | 0.0648 | 1.09 | -0.976 (inactive) | -0.36 | 0.126 | 0.617 | 0.946 (inactive) | -1.2 (inactive) | -0.376 (inactive) | 1.04 | 1.18 (inactive) | -0.141 | 0.295 | -0.189 | 0.509 |
| C=C(C)[C@@H]1CC=C(C(O)C2C=CC3C(=O)N(c4ccccc4)C(=O)C3N2Nc2ccccc2F)CC1 (stereo not given in full) | 0.264 | 0.0754 | 0.195 | 0.825 | 1.63 | 1.94 | 1.22 | -1.51 (inactive) | 1.84 | 0.18 | 1.57 | 1.59 (inactive) | 1.09 (inactive) | 3.06 (inactive) | 3.64 | -1.48 (inactive) | 0.0865 | 0.443 | 1.01 | 0.11 |
| O[C@@H](Cc1ccccc1)[C@@H](/C=C/C1CC1)N(CC#Cc1ccccc1)Cc1cccc(Cl)c1 | 1.39 | -0.393 | -0.129 | -1.06 | -1.32 | -0.34 | -0.162 | -0.976 (inactive) | -0.959 | -0.227 | -0.235 | 0.949 (inactive) | 0.322 (inactive) | -0.0243 (inactive) | -0.0561 | 1.37 (inactive) | 0.146 | -1.4 | -1.08 | -0.398 |
| [N-]=[N+]=Nc1ccccc1[C@H]1OC(c2ccc(OCCCO)cc2)=N[C@@]1(Cc1ccccc1)C(=O)N1CCCCC1 | 0.308 | -0.182 | -0.0044 | 0.692 | 1.63 | 1.01 | 1.32 | -1.02 (inactive) | 0.763 | -0.0994 | 1.54 | -2.09 (inactive) | 0.708 (inactive) | 2.21 (inactive) | 3.29 | 0.774 (inactive) | 0.339 | 0.94 | 1.08 | 0.286 |
| OCC1CC(c2ccccc2)=NO1 (stereo not given) | -0.315 | 0.239 | -0.0242 | 0.202 | -0.244 | -0.584 | -0.164 | 0.557 (inactive) | 0.127 | 0.235 | -1.11 | -0.248 (inactive) | -0.0256 (inactive) | 0.368 (inactive) | -1.3 | 0.677 (inactive) | -0.119 | 0.397 | -0.473 | -0.068 |
| COc1cccc(/C=C/C=O)c1 | 0.278 | 0.187 | 0.0726 | 0.505 | 0.367 | -0.437 | -0.443 | 1.02 (inactive) | 0.375 | 0.57 | 0.247 | 1.95 (inactive) | -13.2 (active) | -0.144 (inactive) | 0.205 | -0.283 (inactive) | 0.226 | 0.137 | 0.181 | 0.198 |
